PubChem BioAssay (NCATS)
Results filed as inconclusive are left out. The source made the active and inactive calls. Calls come from the whole dose curve; as a rule, active = well fitted inhibition curve with a large enough effect; inconclusive = small, poorly fitted or top-dose-only effect; inactive = flat fitted curve, though single readings scatter.

Test system: CRL-7250
Assay: qHTS assay to identify novel small-molecules to repurpose for Merkel cell carcinoma treatment (AID 1296009); note: nearly all actives have a fitted effect of over 60% in size
Conditions: MCC and control cell lines, CellTiter-Glo viability, 72 h; series mostly up to 92 µM; activity change, negative = cytotoxicity: at the top concentration
How it was run: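 Luminescence from CellTiter-Glo, read 10 min after addition at room temperature, reported viability following a 72 hr, 37 degree celsius treatment with NPC or MIPE compounds in titration; values normalized to plate controls.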

SMILES | outcome
CC1(C)C[C@H](O)C[C@@]2(C)[C@H]1[C@H](O)C=C1COC(=O)[C@@]12O | inactive
CC1CCC2(C(=O)OC3OC(COC4OC(CO)C(O)C(O)C4O)C(O)C(O)C3O)CCC3(C)C(=CCC4C5(C)CCC(O)C(C)(C(=O)O)C5CCC43C)C2C1(C)O (stereo not given) | inactive [at 9.27 µM]
C[C@H](Oc1ccc(S(C)(=O)=O)cc1C(=O)N1CCN(c2ncc(C(F)(F)F)cc2F)CC1)C(F)(F)F | inactive
CC(=O)OCC(Cc1ccccc1)NC(=O)C(Cc1ccccc1)NC(=O)c1ccccc1 (stereo not given) | inactive [at 17.4 µM]
CC1CC2OCC3(O)CCC(O)C(C14CC(c1ccoc1)OC4=O)C23CO (stereo not given) | inactive
CC(=O)c1ccc(O[C@@H]2OC[C@@H](O)[C@H](O)[C@H]2O[C@]2(CO)O[C@H](CO)[C@@H](O)[C@@H]2O)c(O)c1 | inactive [at 17.4 µM]
Clc1cccc(COc2cncc(N3CCNCC3)n2)c1 | inactive
CC1(C)CC[C@]2(C(=O)O)CC[C@]3(C)C(=CCC4[C@@]5(C)CC[C@H](O)C(C)(C)C5CC[C@]43C)C2C1 (stereo not given in full) | inactive [at 17.4 µM]
Cc1cccc(NC(=O)CN2CCC(c3ccccn3)CC2)c1 | inactive
CC(=O)OCC1OC(O[C@H]2CC[C@@]3(C)C(CC[C@]4(C)C3CC=C3[C@@H]5CC(C)(C)CC[C@]5(C(=O)O)CC[C@]34C)[C@]2(C)CO)C(O)C(O)C1OC1OC(C)C(O)C(OC2OCC(O)C(O)C2O)C1O (stereo not given in full) | inactive [at 9.27 µM]
CC1=CC(=O)CC(C)(CO[C@@H]2O[C@H](CO)[C@@H](O)[C@H](O)[C@H]2O)C1(O)/C=C/C(C)=C/C(=O)O (stereo not given in full) | inactive [at 17.4 µM]
O=C(NCc1nc2ccccc2c(=O)n1-c1ccc(F)cc1)Nc1ccc(Cl)c(C(F)(F)F)c1 | inactive
C[C@@H]1CC[C@]2(C(=O)OC3OC(CO)C(O)C(O)C3O)CC[C@]3(C)C(=CCC4[C@@]5(C)CC[C@H](O)[C@](C)(C(=O)O)C5CC[C@]43C)C2[C@]1(C)O (stereo not given in full) | inactive [at 17.4 µM]
CC1(C)CC[C@]2(C(=O)O[C@@H]3O[C@H](CO[C@@H]4O[C@H](CO)[C@@H](O)[C@H](O)[C@H]4O)[C@@H](O)[C@H](O[C@@H]4O[C@H](CO)[C@@H](O)[C@H](O)[C@H]4O)[C@H]3O)CC[C@]3(C)C(=CCC4[C@@]5(C)CC[C@H](O[C@@H]6OC[C@@H](O)[C@H](O)[C@H]6O)[C@@](C)(C(=O)O)C5CC[C@]43C)[C@@H]2C1 (stereo not given in full) | inactive [at 9.27 µM]
CCC1OC(=O)C(C)CC(C)C(=O)/C(C)=C/C(C)C(=O)/C=C/C1(C)O (stereo not given) | inactive
CC(C)=CCC[C@](C)(O[C@@H]1O[C@H](CO[C@@H]2OC[C@H](O)[C@H](O)[C@H]2O)[C@@H](O)[C@H](O)[C@H]1O)[C@H]1CC[C@]2(C)[C@@H]1[C@H](O)C[C@@H]1[C@@]3(C)CC[C@H](O[C@@H]4O[C@H](CO)[C@@H](O)[C@H](O)[C@H]4O[C@@H]4O[C@H](CO)[C@@H](O)[C@H](O)[C@H]4O)C(C)(C)[C@@H]3CC[C@]12C | inactive [at 17.4 µM]
O=C1COc2nccc(-c3ccccc3F)c2CN1Cc1cc(C(F)(F)F)cc(C(F)(F)F)c1 | inactive
CC(C)(C)NS(=O)(=O)c1cncc(-c2cc(F)c3nc(N)nn3c2)c1 | inactive
C=C1CCC[C@]2(C)C[C@]3(O)OC(=O)C(C)=C3C[C@@H]12 | inactive
C=CC1(C)C=C2C(O)CC3C(C)(C(=O)O)CCCC3(C)C2CC1 (stereo not given) | inactive

SMILES | outcome
CCC/C=C/C=C/C1CC(O)C(O)C(=O)C1CO (stereo not given) | inactive
COc1cc(/C=C/C(=O)O[C@H]2[C@H](O)[C@@H](CO)O[C@@]2(CO)O[C@H]2O[C@H](COC(=O)c3ccc(O)cc3)[C@@H](O)[C@H](O)[C@H]2O)cc(OC)c1OC | inactive [at 17.4 µM]
O=C(O)c1ccccc1NC(=O)N1CCC(c2ccccc2C(F)(F)F)CC1 | inactive
CC1C(=O)OCC2=CCN3CCC(OC(=O)C(C)(O)C1(C)O)C23 (stereo not given) | inactive
CC1(C)C2CCC1(C)C(OC(=O)C(O)(CC(=O)O)CC(=O)O)C2 (stereo not given) | inactive
CC(CCO)CCC1C2(C)CCCC(C)(C)C2CC[C@@]1(C)O (stereo not given in full) | inactive
COc1cc(C2Oc3c(OC)cc(/C=C/C(=O)OC[C@H]4O[C@@H](OC(C)(C)C(=O)O)[C@H](O)[C@@H](O)[C@@H]4O)cc3C2CO)ccc1O (stereo not given in full) | inactive [at 17.4 µM]
CC(=O)OC1C(C)C2C(OC3OC(CO)C(O)C(O)C3O)OC=C(C(=O)O)C2C1OC(=O)c1ccccc1 (stereo not given) | inactive [at 17.4 µM]
C=CC1C(O[C@@H]2O[C@H](CO)[C@@H](O)[C@H](O)[C@H]2O)OC=C(C(=O)OC)C1CC(=O)O (stereo not given in full) | inactive [at 17.4 µM]
CC(C)(O)C1OC1C1=CC(=O)C2(C)OC2C1O (stereo not given) | inactive
COc1cc(C2OCC3(O)C(c4ccc(O[C@@H]5O[C@H](CO)[C@@H](O)[C@H](O)[C@H]5O)c(OC)c4)OCC23O)ccc1O (stereo not given in full) | inactive [at 17.4 µM]
CC1OC(OC2CCC3(C)C(CCC4(C)C3CC=C3C5CC(C)(C)CCC5(C(=O)OC5OC(CO)C(O)C(O)C5O)CCC34C(=O)O)C2(C)C)C(O)C(O)C1O (stereo not given) | inactive [at 17.4 µM]
CC(C)C1NC(=O)C(CC2(O)c3ccccc3N3C(=O)C(Cc4ccccc4)NC32)NC1=O (stereo not given) | inactive [at 17.4 µM]
C=C1CCC2C(C)(C(=O)O)CCCC2(C)C1CCC1=CCOC1=O (stereo not given) | inactive
COc1cc(Br)c(S(=O)(=O)Nc2ccc(Cl)c(O[C@@H]3CCN(C)C3)c2)cc1OC | inactive
COc1cc(C2Oc3c(OC)cc(CCCO)cc3C2CO)ccc1O[C@H]1O[C@H](C)[C@@H](O)[C@H](O)[C@@H]1O (stereo not given in full) | inactive [at 17.4 µM]
NC(Cc1c[nH]c2ccccc12)C(=O)NC(CCC(=O)O)C(=O)O (stereo not given) | inactive
C[C@@H]1CC[C@]2(C(=O)O[C@@H]3O[C@H](CO)[C@@H](O)[C@H](O)[C@H]3O)CC[C@]3(C)C(=CCC4[C@@]5(C)C[C@@H](O)[C@H](O)C(C)(C)C5CC[C@]43C)C2[C@]1(C)O (stereo not given in full) | inactive [at 17.4 µM]
CC12CCC3c4ccc(OC5OC(C(=O)O)C(O)C(O)C5O)cc4CCC3C1CCC2O (stereo not given) | inactive
C=CC(=O)N1CC(N2CCN(C(=O)CNc3cc(C4CC4)c(Cl)cc3O)CC2)C1 | inactive
